# A selection: hits, their analogues and other compounds. The true share with any hit is near 3.5%.
# GPR151 ag = activates the human receptor GPR151 | PathHunter beta-arrestin GPR151 cells, luminescence | activation, % at 11.2 µM | 650,000 tested, 1% active; in the data active means activation above about 4.9%;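 further: 0% = median of compound wells and 100% = cells with positive control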
# FBW7 act = human FBW7 E3 ligase activation, primary screen; normalized activity (activation), % at 26.1 µM; Q969H0; AlphaScreen FBW7–phospho-cyclin E peptide binding, activator screen; AID 1259310; 650,000 tested, 0.13% active; in the data active means normalized activity above about 1.9%;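 further: purified mutant Fbw7 with reduced substrate affinity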
# Target sequence (Q969H0 whole entry, looked up): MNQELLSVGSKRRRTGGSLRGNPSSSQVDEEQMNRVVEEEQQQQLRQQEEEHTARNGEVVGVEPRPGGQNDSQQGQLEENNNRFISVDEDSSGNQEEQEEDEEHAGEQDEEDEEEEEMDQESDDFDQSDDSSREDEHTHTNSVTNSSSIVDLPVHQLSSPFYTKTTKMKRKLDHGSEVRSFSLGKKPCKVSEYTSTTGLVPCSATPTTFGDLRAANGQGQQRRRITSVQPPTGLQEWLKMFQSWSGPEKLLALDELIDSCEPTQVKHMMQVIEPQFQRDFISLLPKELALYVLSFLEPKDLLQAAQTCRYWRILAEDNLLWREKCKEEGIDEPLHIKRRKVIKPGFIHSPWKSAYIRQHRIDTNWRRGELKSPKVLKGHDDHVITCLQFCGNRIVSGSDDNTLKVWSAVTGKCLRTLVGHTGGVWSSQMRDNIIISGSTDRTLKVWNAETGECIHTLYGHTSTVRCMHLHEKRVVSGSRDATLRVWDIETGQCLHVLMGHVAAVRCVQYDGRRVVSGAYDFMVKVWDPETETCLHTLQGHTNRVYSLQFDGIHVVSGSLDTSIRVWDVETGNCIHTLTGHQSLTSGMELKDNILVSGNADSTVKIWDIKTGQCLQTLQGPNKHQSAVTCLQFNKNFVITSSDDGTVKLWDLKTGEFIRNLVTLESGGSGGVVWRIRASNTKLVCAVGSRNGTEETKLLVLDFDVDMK
# TEAD-YAP block = TEAD-YAP interaction inhibition. 640,000 tested, 1.4% active. inhibition, % at 9.12 µM. AID 1259422. HEK-TIYL cells, TEAD-Gal4/YAP UAS-luciferase luminescence; in the data active means inhibition above about 32%;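 further: 0% = median of test compound wells and 100% = reference inhibitor wells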
# MITF inh = human MITF inhibition, primary screen. O75030. AlphaScreen MITF homodimerization, bead proximity signal. inhibition, % at 2.6 µM. 650,000 tested, 0.91% active. AID 1259374; in the data active means inhibition above about 50%;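 further: 0% = vehicle wells with protein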
# Numbers without * were called inactive.
SMILES,GPR151 ag,FBW7 act,TEAD-YAP block,MITF inh
COc1cc(NC(=O)c2cccc(-c3cccc(C(C)=O)c3)n2)cc(OC)c1OC,2.1,-0.2,36.2*,-2.7
COc1cccc(OC)c1C(=O)NCCOc1ccc2nnc(-c3ccccc3)n2n1,-0.8,0.1,-4.0,4.8
O=C1NC(=O)C(=Cc2cc(Cl)ccc2OCc2ccc(Br)cc2)C(=O)N1,0.0,-0.1,-53.0,7.3
CC1CCc2cc(F)cc3c(O)c(C(=O)Nc4ccccn4)c(=O)n1c23 (stereo not given),0.2,2.0*,10.2,7.7
CN(C)CP(=O)(O)CCc1ccccc1,-0.9,5.1*,7.9,1.4
CCOC(=O)CNc1c(-c2ccc(O)cc2)nc2cnccn12,0.6,0.2,-6.5,-2.6
COc1ccc(-c2nc(NCCN(C(C)C)C(C)C)c3ncn(-c4ccsc4)c3n2)cn1,-1.2,-0.1,35.1*,12.7
C/C(=N/NC(=O)c1ccccc1)c1ccc(Br)cc1,-0.8,0.2,-53.6,-27.9
CCOC(=O)NC(Nc1nc(C2CC2)cs1)(C(=O)OCC)C(F)(F)F (stereo not given),-1.5,0.2,1.8,2.4
Cc1ccc(OCC(=O)Nc2ccccc2F)c(Br)c1,-1.4,0.0,38.2*,1.5
COc1cc(C(=O)N/N=C(C)/C=C/c2ccccc2)cc(OC)c1OC,1.3,-0.1,64.2*,15.3
COc1ccc2occ(C(=O)COc3ccc(Br)cc3C#N)c2c1,-0.3,0.7,57.2*,-4.0
CC(=O)NC(c1ccc2ccccc2c1)c1ccc2cccnc2c1O (stereo not given),0.1,-1.8,80.2*,36.1
Cc1ccc(S(=O)(=O)c2cnc3ccccc3c2N2CCOCC2)cc1C,-0.1,0.1,-20.6,3.4
Oc1cccc2ccc(/C=C/c3ccc(Cl)cc3)nc12,-2.1,0.1,46.2*,4.6
O=C(O)c1cccc(COc2ccccc2Br)c1,-10.1,0.2,65.2*,-4.1
Cc1ccc2nc(=S)nc(-c3ccccc3)n2c1,0.7,-0.1,69.6*,-5.7
O=C(/C=C/c1ccccc1[N+](=O)[O-])N1CCCC1,0.8,-0.1,-2.9,-1.5
C/C=C/COC(=O)C1=C(C)NC(=O)NC1c1ccccc1Cl (stereo not given),0.5,0.6,47.5*,-2.5
Cc1ccc(-n2nc3ccc(N)cc3n2)c(C)c1,0.4,0.2,40.2*,9.5
COC(=O)Nc1c(Cl)nsc1S(=O)(=O)Cc1ccccc1,1.2,-0.1,14.1,-0.8
CCCCSCCCNC(=O)CCN1N=C(c2ccccc2)CCC1=O,0.1,-0.1,1.5,-2.2
Oc1ccc(Cl)cc1CNc1nc2ccccc2[nH]1,2.3,0.0,-15.5,-3.8
Cc1cc2c(cc1C)CN(c1cccc(C(=O)NN)c1)C2,2.5,-0.1,38.4*,-6.7
O=c1c(CN2CCN(c3ccccn3)CC2)coc2ccccc12,-0.6,0.0,38.2*,39.7
SMILES,GPR151 ag,FBW7 act,TEAD-YAP block,MITF inh
Cc1ccc(CN2CCc3nnc(CCNC(=O)COc4ccccc4)n3CC2)o1,1.5,0.2,2.5,-1.8
O=C(Nc1nc2ccc(Br)cc2s1)c1ccccc1Cl,1.2,-0.1,-42.2,-1.4
COc1cc(OC)c(NC(=O)c2cc3c(=O)n(C)c4ccccc4c3n2C)cc1Cl,-1.9,0.1,-6.3,2.9
CN(C)c1ccc(/C=N/N2C(=O)NC(C)(c3ccc(OC(F)F)cc3)C2=O)cc1 (stereo not given),0.7,-0.1,5.1,-5.7
Cc1ccc2nc(-c3cccc(-c4nc5ccc(C)cc5o4)c3)oc2c1,-0.5,-0.1,-45.9,-10.6
CCCc1ccc(-c2ccc(F)c(N3C(=O)c4cccc(F)c4C3=O)c2)nc1,-7.6,-0.1,61.9*,0.2
Cc1sc2ncn(CC(=O)NCCCC(=O)NCCN3CCCC3)c(=O)c2c1C,0.2,0.0,-3.4,23.5
O=C(Nc1nc2ccccc2[nH]1)c1ccccc1Cl,-10.8,-0.2,82.7*,3.4
Cc1cc(C=C2C(=O)NC(=S)NC2=O)c(C)n1-c1cccc(C(=O)O)c1,1.9,-0.4,-1.5,77.7*
COc1ccc(-c2cn3c(n2)sc2cc(C)ccc23)cc1,-1.8,0.3,24.2,-5.1
COC(=O)c1ccccc1NC(=O)c1ccc(OCc2ccccc2Cl)cc1,-1.0,-0.1,1.9,-9.1
COc1ccc(CCN2C(=O)CSC2c2ccc(C(C)C)cc2)cc1OC (stereo not given),2.0,-0.1,40.3*,-3.4
COc1ccc2oc(=Nc3ccccc3OC)c(-c3nc4ccccc4[nH]3)cc2c1,-2.7,0.7,-15.5,6.9
CCOC(=O)CSC1=C(C#N)C(=O)NC(c2ccc(OC)cc2)S1 (stereo not given),0.3,-0.1,-3.1,-1.9
O=C(O)c1ccc(C2Nc3ccc([N+](=O)[O-])cc3C3C=CCC32)cc1 (stereo not given),0.0,-1.9,-11.1,76.2*
N#Cc1cc2c(N)c(C(=O)c3ccc(F)cc3)sc2nc1N,1.0,-0.1,-4.4,3.3
CCc1ccc(C(Nc2ccccn2)c2ccc3ccc(C)nc3c2O)cc1 (stereo not given),3.0,0.1,22.5,21.9
COc1ccc(-c2cc(NCCCN3CCCC3=O)ncn2)cc1,-0.1,0.1,-11.0,-3.0
Cc1ccc([N+](=O)[O-])cc1S(=O)(=O)Nc1ccc(N)cc1,-1.5,-0.1,-1.1,9.3
COc1ccc(NC(=O)N2CC=C(c3c[nH]c4ccccc34)CC2)cc1,0.2,-0.1,51.0*,2.1
CCOc1cc(C(NC(C)=O)c2cc([N+](=O)[O-])c3cccnc3c2O)ccc1O (stereo not given),0.0,-0.4,6.4,85.1*
COc1cccc(C2C(C(N)=O)=C(C)Nc3nc(-c4cccc(C)c4)nn32)c1 (stereo not given),-0.7,0.0,-3.4,5.2
CCNc1ncc(C)c(NCCCN2CCCC2=O)n1,-1.7,0.0,3.6,3.5
CCN1C(=O)c2cccc3c(N)ccc(c23)C1=O,-0.5,0.3,6.8,57.0*
Nc1cccc(-c2cnc3c(Nc4ccc(Cl)cc4)nccn23)c1,-1.1,0.2,64.6*,7.1
SMILES,GPR151 ag,FBW7 act,TEAD-YAP block,MITF inh
O=C(Nc1ccc(-c2ccccc2)cc1)c1ccccn1,-4.8,-0.1,63.6*,-8.8
COc1ccc2c(c1)-c1cc(Cl)ccc1S(=O)(=O)N2S(=O)(=O)c1ccc(C)cc1,0.0,0.0,2.0,4.7
O=c1c(-c2ccc3c(c2)OCCCO3)coc2cc(O)cc(O)c12,-1.0,-0.1,66.3*,6.2
COc1ccc(Nc2nc(N3CCCC3)nc3[nH]ncc23)cc1,0.4,0.1,47.6*,-14.4
COc1ccc2c(c1OC)C(=O)OC2CC(=O)c1ccc(Cl)cc1 (stereo not given),0.2,0.2,3.3,4.0
O=C(c1cccc(I)c1)N1CCCc2ccccc21,-0.9,2.3*,-8.2,10.3
CCOc1cc(C(NC(=O)C(C)C)c2cc([N+](=O)[O-])c3cccnc3c2O)ccc1O (stereo not given),1.0,-0.6,8.9,34.9
COc1ccccc1NC(=O)NCCCNc1nc2cc3c(cc2cc1C#N)OCO3,-0.1,0.2,64.9*,-6.0
COc1ccc(O)c(C2NN=C(c3ccccc3)S2)c1 (stereo not given),-1.2,0.0,41.7*,-0.2
CC(C)OCCCNCc1c(C(=O)O)n(Cc2ccccc2F)c2ccccc12,0.1,0.0,16.1,5.0
